± gives the standard deviation.
Test system: MILI (PIWIL2) piRISC loaded with piRNA #1 (26 nt)
Experiment: pre-steady-state target cleavage rate (min^-1); guide: piRNA #1 5'p-UGAGGUAGUAGGUUGUAUAGUAUCCA; MIWI and MILI are mouse PIWI proteins and EfPiwi is from a freshwater sponge; tags in brackets are library labels; higher = faster piRNA-guided slicing of the target
Conditions: auxiliary factor: 500 nM mouse GTSF1
Summary of the method: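 The pre-steady-state cleavage rate was calculated from a burst-and-steady-state fit. Data came from Cleave-'n-Seq, in which […] transcribed, DNA-blocked target RNA library was mixed with 1 nM active affinity-purified piRISC carrying one synthetic guide, with or without 500 nM GTSF1 partner protein, in HEPES–potassium acetate buffer at 33 °C for 0–8 or 0–960 min. Uncleaved targets were sequenced and normalised to depth and to weakly complementary targets, three trials were pooled, and k3 was capped at 0.0001 min^-1.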
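Note: 1 nM active piRISC with 0.1 nM target library at 33 °C single turnover.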

Sequence | pre-steady-state target cleavage rate
GGAGACCUUACUAUAGUACCUACUACCUCA | 0.119 ± 0.0098
GGAGUCGAUACUAUACAACCUACUUCCUCA | 0.0291 ± 0.0072
GGAGACCUAUGAUAACAACCUAUCUACCUCA | 0.00737 ± 0.0021
GGAGAGCUUACUAUACAACCUACUACCUCA | 0.132 ± 0.0097
GGAGACCUAUGAUUACAACCUACUACCUGCA | 0.00769 ± 0.0026
GGAGACCUUAUUAUACAACCUACUACCUCA | 0.14 ± 0.011
GGAGACCUUACUAUAAACCUACUACCUCA | 0.00481 ± 0.0027
GGAGACCUAUGAUAUCAACCUACAACGUCA | < 0.0001
GGAGACCAUACUAUAGAACGUACUACCUCA | 0.00933 ± 0.0017
GGAGACCUAUCUAUACAAGGAACUACCUCA | 0.0048 ± 0.002
GGAGACCUAUCUAUAGAUCCUACUACCUCA | 0.144 ± 0.017
GGAGACCUUACUAUUCAACCUACAACCUCA | 0.12 ± 0.013
GGAGACCUAUGUAUACUACCUACUUCCUCA | 0.0346 ± 0.0069
GGAGACCAUACUUUACAACGUACUACCUCA | 0.0198 ± 0.0034
GGAGACCAUACAAUACAACCUACAACCUCA | 0.136 ± 0.014
GGAGAGGAAACUAUUCAACCUACUACCUCA | 0.172 ± 0.021
GGAGUGGAUACUAAAGAACCUACUACCUCA | 0.167 ± 0.011
GGAGACCUAUCUAUACAACCUACUACACUCA | 0.179 ± 0.022
GGAGACCUAUGUAUACAACCGACUACCUCA | 0.00448 ± 0.0021
GGAGACCUAUGAUAUGAACGUACAACCUCA | < 0.0001

Sequence | pre-steady-state target cleavage rate
GGAGACCUAACUUUACAACCUACUACGUCA | 0.0224 ± 0.01
GGAGACCUAUGAUAACAACCUACAACCUCA | 0.00456 ± 0.0024
GGAGACCUAUCUAUACAACCUACUCACCUCA | 0.0886 ± 0.011
GGAGACCUAACAUAACAACCUACUACCUCA | 0.0321 ± 0.011
GGAGAGGAUACUAUACAAACCUACUACCUCA | 0.00683 ± 0.0028
GGAGACCUAUGAUAUGAACCUACAACGUCA | < 0.0001
GGAGACCUAUCUAUACAACCUACGUACCUCA | 0.0605 ± 0.012
GGAGACCUAUCUAUACAACCUACUACCUCC [g2:g20:cont:t1C] | 0.106 ± 0.011
GGAGACCUUACUUUACAAGCUACUACCUCA | 0.232 ± 0.013
GGAGACCUAACUAUACUACCUACUACCACA | 0.0974 ± 0.017
GGAGACCUAUGUUUACAACCUUCUACCUCA | 0.00358 ± 0.0029
GGAGACCUAUGAUUACAUCCUACUAGCUCA | 0.00651 ± 0.0025
GGAGACCUAUGAAUACAACCUACUACAUCA | 0.00323 ± 0.0026
GGAGACCUAUGAUAUCAAGCUACUACCACA | 0.00606 ± 0.0028
GGAGACCUAUGAUAUGUUCCUAUCUACCUCA | < 0.0001
GGAGACCAUACUAUAGAACCUACUACCUGA | 0.00906 ± 0.0046
GGAGACCUAUGAUAUCAUCCUACAACCUCA | 0.00348 ± 0.003
GGAGUGGAUACUAUACAACCUACUUGGUCA | < 0.0001
GGAGACCUAUGUAUACAACCUACAAGCUCA | 0.0033 ± 0.0026
GGAGACCUAUGUAUUCAACCUACUACCUGA | 0.0167 ± 0.0046
